Hit rate of the full screen: of about 5,500 compounds, about 2,000 (36%) were called active. Roughly 18% stayed inconclusive and do not appear here. Cut-off read from the data, not from the text of the source: active = normalized growth mostly below about 0.91 (no sharp cut-off); inconclusive = no clear call, values can overlap the other calls; inactive = mostly above about 0.92. Some of the results follow.
Assay: chemical genetic growth profiling, strain panel (AID 1159580);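 note: tested at 20 µM; growth read once vehicle control cultures reached saturation at 30 °C; 1 = growth at the plate median or of vehicle wells; lower values mean less growth of the strain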
Conditions: S. cerevisiae deletion strains, growth OD
[1] = locus YAR019C, strain CDC15, stronger effect = lower value
[2] = locus YBL105C, strain PKC1, stronger effect = lower value
[3] = locus YBR135W, strain CKS1, stronger effect = lower value
[4] = locus YBR136W, strain MEC1, stronger effect = lower value
[5] = locus YBR160W, strain CDC28, stronger effect = lower value
[6] = locus YDL017W, strain CDC7, stronger effect = lower value
[7] = locus YDL028C, strain MPS1, stronger effect = lower value
[8] = locus YDL101C, strain DUN1, stronger effect = lower value
[9] = locus YDL108W, strain KIN28, stronger effect = lower value
[10] = locus YDL132W, strain cdc53, stronger effect = lower value
[11] = locus YDL214C, strain PRR2, stronger effect = lower value
[12] = locus YDR052C, strain DBF4, stronger effect = lower value
[13] = locus YDR054C, strain cdc34, stronger effect = lower value
[14] = locus YDR226W, strain ADK1, stronger effect = lower value
[15] = locus YDR477W, strain SNF1, stronger effect = lower value
[16] = locus YER123W, strain YCK3, stronger effect = lower value
[17] = locus YER133W, strain GLC7, stronger effect = lower value
[18] = locus YFL009W, strain cdc4, stronger effect = lower value
[19] = locus YFL029C, strain CAK1, stronger effect = lower value
[20] = locus YFR003C, strain YPI1, stronger effect = lower value
[21] = locus YFR019W, strain FAB1, stronger effect = lower value
[22] = locus YFR028C, strain CDC14, stronger effect = lower value
[23] = locus YGR040W, strain KSS1, stronger effect = lower value
[24] = locus YGR052W, strain FMP48, stronger effect = lower value
[25] = locus YGR092W, strain DBF2, stronger effect = lower value
[26] = locus YHR030C, strain SLT2, stronger effect = lower value
[27] = locus YHR079C, strain IRE1, stronger effect = lower value
[28] = locus YHR082C, strain KSP1, stronger effect = lower value
[29] = locus YHR205W, strain SCH9, stronger effect = lower value
[30] = locus YIL147C, strain SLN1, stronger effect = lower value
[31] = locus YJL095W, strain BCK1, stronger effect = lower value
[32] = locus YJL128C, strain PBS2, stronger effect = lower value
[33] = locus YJL157C, strain FAR1, stronger effect = lower value
[34] = locus YJR016C, strain ILV3, stronger effect = lower value
[35] = locus YJR066W, strain TOR1 (second series), stronger effect = lower value
[36] = locus YJR066W, strain TOR1, stronger effect = lower value
[37] = locus YKL048C, strain ELM1, stronger effect = lower value
[38] = locus YKL067W, strain YNK1, stronger effect = lower value
[39] = locus YKL101W, strain HSL1, stronger effect = lower value
[40] = locus YKL193C, strain SDS22, stronger effect = lower value
[41] = locus YKL203C, strain TOR2, stronger effect = lower value
[42] = locus YLR113W, strain HOG1, stronger effect = lower value
[43] = locus YLR133W, strain CKI1, stronger effect = lower value
[44] = locus YLR403W, strain SFP1, stronger effect = lower value
[45] = locus YML070W, strain DAK1, stronger effect = lower value
[46] = locus YMR001C, strain CDC5, stronger effect = lower value
[47] = locus YMR205C, strain PFK2 (second series), stronger effect = lower value
[48] = locus YMR277W, strain FCP1, stronger effect = lower value
[49] = locus YNL006W, strain LST8, stronger effect = lower value
[50] = locus YNL020C, strain ARK1, stronger effect = lower value
[51] = locus YNL161W, strain CBK1, stronger effect = lower value
[52] = locus YNL183C, strain NPR1, stronger effect = lower value
[53] = locus YNL207W, strain RIO2, stronger effect = lower value
[54] = locus YNL222W, strain SSU72, stronger effect = lower value
[55] = locus YNL307C, strain MCK1 (second series), stronger effect = lower value
[56] = locus YOL078W, strain AVO1, stronger effect = lower value
[57] = locus YOL136C, strain PFK27, stronger effect = lower value
[58] = locus YOR061W, strain CKA2, stronger effect = lower value
[59] = locus YOR119C, strain RIO1, stronger effect = lower value
[60] = locus YOR231W, strain MKK1, stronger effect = lower value
[61] = locus YOR329C, strain SCD5, stronger effect = lower value
[62] = locus YPL031C, strain PHO85, stronger effect = lower value
[63] = locus YPL153C, strain RAD53, stronger effect = lower value
[64] = locus YPL204W, strain HRR25, stronger effect = lower value
[65] = locus YPL209C, strain IPL1, stronger effect = lower value
[66] = locus YPL256C, strain CLN2, stronger effect = lower value
[67] = locus YPR025C, strain CCL1, stronger effect = lower value
[68] = locus YPR106W, strain ISR1, stronger effect = lower value
[69] = locus YPR111W, strain DBF20, stronger effect = lower value
[70] = strain NNK1, stronger effect = lower value
[71] = strain TSCII, stronger effect = lower value

Measured: normalized growth

CC(=O)c1ccc(Cl)c(N=Cc2cc(Br)cc(Br)c2O)c1
active: [1] 0.107 | [2] 0.0938 | [3] 0.0994 | [4] 0.112 | [5] 0.127 | [6] 0.104 | [7] 0.12 | [8] 0.118 | [9] 0.127 | [10] 0.402 | [11] 0.106 | [12] 0.303 | [13] 0.166 | [14] 0.621 | [15] 0.109 | [16] 0.115 | [17] 0.105 | [18] 0.0929 | [19] 0.0974 | [20] 0.0995 | [21] 0.0995 | [22] 0.102 | [23] 0.103 | [24] 0.128 | [25] 0.102 | [26] 0.141 | [27] 0.124 | [28] 0.134 | [29] 0.00344 | [30] 0.104 | [31] 0.141 | [32] 0.0977 | [33] 0.0879 | [34] 0.0892 | [35] 0.091 | [36] 0.12 | [37] 0.114 | [38] 0.0955 | [39] 0.112 | [40] 0.0908 | [41] 0.113 | [42] 0.161 | [43] 0.0941 | [44] -0.00302 | [45] 0.099 | [46] 0.0969 | [47] 0.0844 | [48] 0.0941 | [49] 0.0893 | [50] 0.103 | [51] 0.0859 | [52] 0.119 | [53] 0.0975 | [54] 0.0926 | [55] 0.103 | [56] 0.0827 | [57] 0.102 | [58] 0.0946 | [59] 0.102 | [60] 0.119 | [61] 0.0861 | [62] 0.105 | [63] 0.0925 | [64] 0.0963 | [65] 0.0856 | [66] 0.144 | [67] 0.0958 | [68] 0.0925 | [69] 0.106 | [70] 0.102 | [71] 0.102

Cc1c(C)c(C)c(C(=O)c2ccc(N=Cc3cc(Cl)cc(Cl)c3O)cc2)c(C)c1C
inactive: [1] 0.929 | [2] 0.934 | [3] 0.94 | [4] 0.925 | [5] 0.944 | [6] 0.926 | [7] 0.941 | [8] 0.949 | [9] 0.944 | [10] 0.926 | [13] 0.918 | [14] 0.923 | [18] 0.922 | [19] 0.932 | [20] 0.922 | [22] 0.941 | [24] 0.605 | [28] 0.631 | [30] 0.926 | [32] 0.927 | [34] 0.944 | [39] 0.735 | [40] 0.93 | [46] 0.938 | [48] 0.929 | [49] 0.938 | [51] 0.925 | [52] 0.655 | [53] 0.937 | [54] 0.94 | [56] 0.94 | [61] 0.921 | [65] 0.925 | [67] 0.937 | [68] 0.938 | [69] 0.941 | [70] 0.939 | [71] 0.925
active: [11] 0.681 | [12] 0.904 | [15] 0.573 | [16] 0.464 | [17] 0.527 | [21] 0.625 | [23] 0.63 | [25] 0.239 | [26] 0.262 | [27] 0.338 | [29] 0.509 | [31] 0.233 | [33] 0.503 | [35] 0.6 | [36] 0.458 | [37] 0.55 | [38] 0.663 | [41] 0.662 | [42] 0.585 | [43] 0.523 | [44] 0.459 | [45] 0.502 | [47] 0.645 | [50] 0.469 | [55] 0.503 | [57] 0.382 | [58] 0.493 | [59] 0.663 | [60] 0.446 | [62] 0.583 | [63] 0.504 | [64] 0.483 | [66] 0.403

CCOC(=O)c1ccc(Cl)c(N=Cc2cc(Cl)cc(Cl)c2O)c1
active: [11] 0.544 | [15] 0.533 | [16] 0.319 | [17] 0.567 | [21] 0.472 | [23] 0.591 | [24] 0.511 | [25] 0.197 | [26] 0.238 | [27] 0.238 | [28] 0.501 | [29] 0.468 | [31] 0.298 | [33] 0.401 | [36] 0.37 | [37] 0.636 | [38] 0.527 | [39] 0.608 | [41] 0.594 | [42] 0.377 | [43] 0.432 | [44] 0.364 | [45] 0.389 | [47] 0.507 | [50] 0.404 | [52] 0.413 | [55] 0.381 | [57] 0.322 | [58] 0.326 | [59] 0.569 | [60] 0.301 | [62] 0.528 | [63] 0.421 | [64] 0.421 | [66] 0.317
inactive: [1] 0.955 | [2] 0.967 | [3] 0.943 | [4] 0.956 | [5] 0.948 | [6] 0.95 | [7] 0.946 | [8] 0.974 | [9] 0.953 | [10] 0.951 | [12] 0.959 | [13] 0.957 | [14] 0.969 | [18] 0.949 | [19] 0.951 | [20] 0.946 | [22] 0.969 | [30] 0.946 | [32] 0.964 | [34] 0.956 | [35] 0.622 | [40] 0.95 | [46] 0.955 | [48] 0.954 | [49] 0.951 | [51] 0.951 | [53] 0.956 | [54] 0.951 | [56] 0.956 | [61] 0.958 | [65] 0.954 | [67] 0.947 | [68] 0.961 | [69] 0.958 | [70] 0.957 | [71] 0.957

CC(=O)c1ccc(Cl)c(N=Cc2cc(Cl)cc(Cl)c2O)c1
active: [11] 0.303 | [15] 0.289 | [16] 0.151 | [17] 0.354 | [21] 0.222 | [23] 0.339 | [24] 0.253 | [25] 0.139 | [26] 0.159 | [27] 0.148 | [28] 0.227 | [29] 0.199 | [31] 0.139 | [33] 0.23 | [35] 0.341 | [36] 0.175 | [37] 0.441 | [38] 0.227 | [39] 0.308 | [41] 0.399 | [42] 0.192 | [43] 0.274 | [44] 0.186 | [45] 0.184 | [47] 0.304 | [50] 0.247 | [52] 0.246 | [55] 0.209 | [57] 0.197 | [58] 0.198 | [59] 0.32 | [60] 0.123 | [62] 0.269 | [63] 0.197 | [64] 0.247 | [66] 0.197
inactive: [1] 0.94 | [2] 0.948 | [3] 0.953 | [4] 0.941 | [5] 0.937 | [6] 0.944 | [7] 0.91 | [8] 0.932 | [9] 0.935 | [10] 0.958 | [12] 0.963 | [14] 0.948 | [18] 0.928 | [19] 0.934 | [20] 0.933 | [22] 0.939 | [30] 0.926 | [32] 0.9 | [34] 0.967 | [40] 0.941 | [46] 0.936 | [48] 0.92 | [49] 0.947 | [51] 0.955 | [53] 0.947 | [54] 0.923 | [56] 0.926 | [61] 0.953 | [65] 0.95 | [67] 0.959 | [68] 0.952 | [69] 0.931 | [70] 0.948 | [71] 0.905

Source: PubChem BioAssay AID1159580 (chemical genetic matrix, 2015)
